Assay outcomes (PubChem)
CYP2C9 act – human CYP2C9 activators, primary screen, biochemical, luminescence; Cytochrome P450 2C9 (Homo sapiens), P11712; recombinant CYP2C9, luciferin-H conversion; stronger effect = higher value; factor 1 = untreated enzyme, 0 = blocked; activation factor at 5 µM; 96,000 compounds, 1.4% hits;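 active = activation factor of 2 or more for CYP2C9 at a 5 µM dose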;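 note: 0 = sulfaphenazole-blocked wells and 1 = vehicle-only wells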
Target sequence (P11712 whole entry, looked up): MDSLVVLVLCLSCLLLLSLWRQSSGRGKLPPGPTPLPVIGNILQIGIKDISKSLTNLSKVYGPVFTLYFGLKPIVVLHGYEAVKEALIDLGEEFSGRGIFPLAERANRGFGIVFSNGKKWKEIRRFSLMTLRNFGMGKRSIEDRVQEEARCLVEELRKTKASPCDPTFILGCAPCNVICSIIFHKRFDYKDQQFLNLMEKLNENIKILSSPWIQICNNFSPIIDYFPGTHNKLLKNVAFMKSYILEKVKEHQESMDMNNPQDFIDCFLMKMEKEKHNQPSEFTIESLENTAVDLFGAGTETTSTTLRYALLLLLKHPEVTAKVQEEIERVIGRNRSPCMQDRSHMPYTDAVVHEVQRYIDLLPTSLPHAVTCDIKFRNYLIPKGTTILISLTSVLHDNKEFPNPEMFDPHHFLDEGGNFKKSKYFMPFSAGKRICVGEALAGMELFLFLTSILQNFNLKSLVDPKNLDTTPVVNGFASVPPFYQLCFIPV
CYP2C9 inhib – blockers of cytochrome P450 2C9 activity – biochemical, luminescence, ADME assay, primary screen; P11712; CYP2C9 Supersomes, luciferin-H conversion; inhibition, % at 5 µM; 96,000 compounds, 20% hits; AID 777, 2007;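 active = blocking of liver enzyme CYP2C9 beyond about 50% at 5 µM, limit read from the data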
CYP2C19 act – human CYP2C19 activators, primary screen, biochemical, luminescence; recombinant CYP2C19, luciferin-H EGE luminescence; stronger effect = higher value; 0 = fully inhibited enzyme, 1 = untreated enzyme; activation factor at 5 µM; 96,000 tested, under 10 active; Cytochrome P450 2C19 (Homo sapiens), P33261;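 active = activation factor of at least 2 at 5 µM in the primary screen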;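 note: 0 = wells with 2.5 mM tranylcypromine and 1 = vehicle-only wells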
CYP2C19 inh – blockers of cytochrome P450 2C19 activity – biochemical, luminescence, ADME assay, primary screen; 96,000 compounds, 21% hits; AID 778, 2007; inhibition, % at 5 µM; CYP2C19 Supersomes, luciferin-H EGE luminescence, 30 min; P33261;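 active = CYP2C19 inhibition above a set limit at 5 µM in the primary screen, cut at about 50% in these data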;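 note: plate controls were negative control wells for no effect and 2.5 mM tranylcypromine positive control for full effect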
PLK1 PBD inh – Plk1 polo box domain binding inhibitors, primary screen, biochemical, fluorescence polarization. Serine/threonine-protein kinase PLK1 (Homo sapiens), P53350. Plk1 PBD phosphopeptide binding. inhibition, %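 (tested at about 20 µM)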. 97,000 compounds, 0.13% hits; in the data active = inhibition above about 34%, passing the limit was not always enough
PLK1 kinase inh – human PLK1 kinase inhibitors, primary screen, biochemical, TR-FRET. AID 619, 2007. recombinant PLK1 kinase, TR-FRET peptide phosphorylation. inhibition, % at 10 µM. 97,000 compounds, 0.53% hits;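 active = inhibition of 50% or more in the single-concentration screen; inactive = inhibition below 50%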;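 note: 0% = DMSO max control and 100% = H-89 dihydrochloride min control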
* hit, by the source's call. Hits are enriched below; roughly 28% of the tested compounds scored in any of these assays.

What do the screens show for `COc1ccccc1NC(=O)Cn1cnc2c(cnn2-c2ccc(C)c(C)c2)c1=O`?
CYP2C9 act: 0.9; CYP2C9 inhib: 13.7; CYP2C19 act: 1; CYP2C19 inh: 1.9; PLK1 PBD inh: -1.6; PLK1 kinase inh: -13.6

What do the screens show for `Cc1ccc(CSc2nc3ncccc3[nH]2)cc1`?
CYP2C9 act: 0.4; CYP2C9 inhib: 56.5*; CYP2C19 act: 0.2; CYP2C19 inh: 76.4*; PLK1 PBD inh: 12.6; PLK1 kinase inh: 9.8

Results for Cc1ccc(SCCNC(=O)/C=C/c2ccccc2Cl)cc1 ?
CYP2C9 act: 1; CYP2C9 inhib: 2.9; CYP2C19 act: 0.8; CYP2C19 inh: 21.7; PLK1 PBD inh: 43.5; PLK1 kinase inh: -10.3

How did Cc1ccc2cccnc2c1NC(=S)NC(=O)c1ccccc1 do in these assays?
CYP2C9 act: 0.9; CYP2C9 inhib: 13.7; CYP2C19 act: 0.6; CYP2C19 inh: 39.1; PLK1 PBD inh: -16.0; PLK1 kinase inh: -11.9

Results for COc1ccc(S(=O)(=O)NC(CC(=O)NCc2ccco2)C(C)C)cc1 (stereo not given) ?
CYP2C9 act: 0.8; CYP2C9 inhib: 20.2; CYP2C19 act: 0.4; CYP2C19 inh: 61.3*; PLK1 PBD inh: -14.1; PLK1 kinase inh: -5.3

Results for O=C(O)c1cc(NCc2c(F)cccc2Cl)ccc1N1CCOCC1 ?
CYP2C9 act: 0.7; CYP2C9 inhib: 25.3; CYP2C19 act: 1; CYP2C19 inh: -4.7; PLK1 PBD inh: 22.6; PLK1 kinase inh: 3.0

Results for Cn1c(=O)c2c(nc(NCc3ccco3)n2CCc2ccccc2)n(C)c1=O ?
CYP2C9 act: 0.6; CYP2C9 inhib: 36.3; CYP2C19 act: 0.9; CYP2C19 inh: 11.2; PLK1 PBD inh: -5.5; PLK1 kinase inh: -3.5

What do the screens show for `O=C(CC(c1ccccc1)c1ccccc1)OCn1nnc2ccccc2c1=O`?
CYP2C9 act: 0.1; CYP2C9 inhib: 94.7*; CYP2C19 act: 0.2; CYP2C19 inh: 84.8*; PLK1 PBD inh: 17.0; PLK1 kinase inh: -9.1

Results for Cc1cc(C(=O)OCC(=O)Nc2ccccc2F)c(C)o1 ?
CYP2C9 act: 0.8; CYP2C9 inhib: 19.1; CYP2C19 act: 0.5; CYP2C19 inh: 49.0; PLK1 PBD inh: -1.7; PLK1 kinase inh: -9.3

What do the screens show for `CCCCNS(=O)(=O)c1ccc(NS(=O)(=O)c2c(C)cc(C)cc2C)cc1`?
CYP2C9 act: 0; CYP2C9 inhib: 98.3*; CYP2C19 act: 0.2; CYP2C19 inh: 85.0*; PLK1 PBD inh: -16.1; PLK1 kinase inh: 5.9

How did Cc1cccc(C(=O)O/N=C2/CC3CCC2(C)C3(C)C)c1 (stereo not given) do in these assays?
PLK1 PBD inh: -6.1; PLK1 kinase inh: -13.3

Results for Cc1cccc2cc(CN(Cc3ccco3)C(c3nnnn3CCc3ccccc3)C(C)C)c(=O)[nH]c12 (stereo not given) ?
CYP2C9 act: 0.2; CYP2C9 inhib: 83.2*; CYP2C19 act: 0.2; CYP2C19 inh: 78.2*; PLK1 PBD inh: -11.1; PLK1 kinase inh: -11.7

How did Cc1ccc(N(CC(=O)Nc2ccc(C)cn2)S(=O)(=O)c2c(C)nn(C)c2C)cc1 do in these assays?
CYP2C9 act: 0.2; CYP2C9 inhib: 83.9*; CYP2C19 act: 0.2; CYP2C19 inh: 76.3*; PLK1 PBD inh: 21.9; PLK1 kinase inh: -1.1

What do the screens show for `CCCCN(C)C(=O)c1oc2ccc(S(=O)(=O)N3CCCCCC3)cc2c1C`?
CYP2C9 act: 0.4; CYP2C9 inhib: 55.6*; CYP2C19 act: 0.7; CYP2C19 inh: 30.3; PLK1 PBD inh: 9.0; PLK1 kinase inh: -10.4

Results for CCOC(=O)c1c(NC(=O)CN(CC)CC)sc2c1CCC2 ?
CYP2C9 act: 0.5; CYP2C9 inhib: 52.2*; CYP2C19 act: 0.9; CYP2C19 inh: 12.4; PLK1 PBD inh: -1.0; PLK1 kinase inh: -3.6

What do the screens show for `CS(=O)(=O)N(Cc1ccccc1)c1ccc(C(=O)NCCSCc2ccco2)cc1`?
PLK1 PBD inh: 8.8; PLK1 kinase inh: -15.0

Results for Cc1cc(C)c(OCCN2C(=O)NC(C)(C)C2=O)c(Cl)c1 ?
CYP2C9 act: 0.6; CYP2C9 inhib: 36.3; CYP2C19 act: 0; CYP2C19 inh: 96.2*; PLK1 PBD inh: 17.2; PLK1 kinase inh: -15.8

How did Cc1ccc(C)c(NC(=O)CSc2ncnc3nc[nH]c23)c1 do in these assays?
CYP2C9 act: 1; CYP2C9 inhib: -3.2; CYP2C19 act: 1; CYP2C19 inh: 4.6; PLK1 PBD inh: -17.1; PLK1 kinase inh: 28.5

How did O=C(Nc1nnc(SCc2ccccc2Cl)s1)C1COc2ccccc2O1 (stereo not given) do in these assays?
CYP2C9 act: 0.5; CYP2C9 inhib: 54.7*; CYP2C19 act: 0.9; CYP2C19 inh: 10.1; PLK1 PBD inh: 5.3; PLK1 kinase inh: -7.0

What do the screens show for `Cc1cc(Cl)ccc1NC(=S)NCc1cccs1`?
CYP2C9 act: 0.4; CYP2C9 inhib: 63.1*; CYP2C19 act: 0; CYP2C19 inh: 97.4*; PLK1 PBD inh: -0.6; PLK1 kinase inh: -6.5

What do the screens show for `C=CCSc1ncccc1C(=O)NCc1ccccc1`?
CYP2C9 act: 0.9; CYP2C9 inhib: 10.8; CYP2C19 act: 0.1; CYP2C19 inh: 88.0*; PLK1 PBD inh: 21.9; PLK1 kinase inh: 0.1

How did Cc1ccc(NC(=S)NNC(=S)NCc2ccccc2)cc1 do in these assays?
CYP2C9 act: 0.1; CYP2C9 inhib: 94.2*; CYP2C19 act: 0.9; CYP2C19 inh: 12.5; PLK1 PBD inh: 11.9; PLK1 kinase inh: -17.6

What do the screens show for `COc1ccc(NC(=O)CSc2ccccn2)cc1OC`?
CYP2C9 act: 1.2; CYP2C9 inhib: -20.6; CYP2C19 act: 0.9; CYP2C19 inh: 9.3; PLK1 PBD inh: -9.8; PLK1 kinase inh: -5.9

How did CCN1C(=O)c2cccc3c(NC(=O)c4ccc(OC)c(OC)c4)ccc1c23 do in these assays?
CYP2C9 act: 0.3; CYP2C9 inhib: 66.1*; CYP2C19 act: 0.4; CYP2C19 inh: 55.8*; PLK1 PBD inh: -4.1; PLK1 kinase inh: -4.7

Results for CC1CC(C)CN(S(=O)(=O)c2cccc(C(=O)OCCN3CCCC3=O)c2)C1 (stereo not given) ?
CYP2C9 act: 1; CYP2C9 inhib: -4.3; CYP2C19 act: 1; CYP2C19 inh: 4.3; PLK1 PBD inh: -25.5; PLK1 kinase inh: -5.7
